An excerpt weighted towards active compounds, which were near 3.5% of everything screened.
mHTT-CaM PPI inh = mutant huntingtin-calmodulin interaction inhibitors – biochemical, AlphaScreen, primary screen; P42858; AlphaScreen His-mHTT/GST-CaM binding, luminescence; inhibition, % at 15 µM; 190,000 tested, 3.6% active; AID 1671202, 2021;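 note: 0% = both proteins with DMSO and 100% = one protein alone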
Pf apPOL block = Pf-apPOL inhibitors, biochemical, fluorescence; Recombinant Pf-apPOL, molecular beacon fluorescence, 1.5 h; inhibition, % at 10 µM; 210,000 tested, 0.25% active
Starred values were filed as active, the others as inactive; x = no result given. Cut-off read from the data, not from the text of the source: active = inhibition above about 50%; inactive = the rest.

SMILES	mHTT-CaM PPI inh	Pf apPOL block
Cc1nn(CC(O)COC(c2ccccc2)c2ccccc2)c(C)c1Br (centres undefined)	99.0*	-1.4
O=C(Nc1ccc(F)cc1)Nc1nnc(/C=C/c2ccccc2Cl)s1	10.3	-0.3
CCC(=O)N1CCN(c2ccccc2-c2ccccc2)C(=O)C1C (centres undefined)	-0.3	-3.1
COc1cc2c(cc1OC)C(COc1ccc3c(C)cc(=O)oc3c1)N(C(=S)Nc1ccccc1)CC2 (centres undefined)	12.9	4.9
Cc1ccc(C2=C(c3ccccc3)C(=O)C(c3ccccc3)=C2c2ccc(Cl)cc2)cc1	x	-4.2
COc1cc(OC)c2ccc(=O)oc2c1C(CC(=O)N1CCCCC1)c1ccc2c(c1)OCO2 (centres undefined)	36.8	-5.5
O=C1NN(c2cccc(Br)c2)C(=O)/C1=C/c1ccccc1	19.0	-1.3
CC1=NN(c2ccc(Cl)c(Cl)c2)C(=O)/C1=C/c1ccccc1	15.0	-3.3
CC(C)c1ccc(Nc2nc3cccnc3s2)cc1	x	-65.9
Cc1ccccc1NC(=O)N1CCC2(CC1)Nc1ccccc1-n1cccc12	32.9	-2.1
COc1ccc(Cc2noc(-c3cccc([N+](=O)[O-])c3)n2)cc1OC	31.9	12.3
Nc1nc(-c2ccc(-c3ccccc3)cc2)cs1	44.9	-0.3
COc1c(S(=O)(=O)NCc2ccc3c(c2)OCO3)ccc(Cl)c1Cl	3.1	-6.7
O=C(NC1CCS(=O)(=O)C1)c1ccccc1Br (centres undefined)	-0.3	4.0
COc1ccc(CCNC(=O)Nc2ccccc2NC(=O)c2cccnc2)cc1	-9.9	-2.9
N#CC1=C(N)n2c(s/c(=C\c3ccc(O)cc3)c2=O)=C(C(N)=O)C1c1ccc(O)cc1 (centres undefined)	53.0*	-3.5
COc1ccc(C(CCN2CCOCC2)c2c(OC)cc(OC)c3c(-c4ccccc4)cc(=O)oc23)cc1 (centres undefined)	65.9*	-7.8
Cc1ccccc1NC(=O)c1ccc(-c2cccc(F)c2)nc1	-1.0	8.3
Cc1sc(N)nc1-c1ccc(Cl)cc1	-7.1	-19.6
COc1ccc(Nc2nc(N(C)C)nc3nccnc23)cc1	54.9*	-20.5
O=C(Nc1c2c(nn1-c1ccccc1)CSC2)c1cccs1	32.0	7.3
O=C(NCc1cccnc1)c1cc(-c2cccnc2)nc2ccccc12	-17.0	-9.3
CNC(=O)C1CN(C(=O)NC2CCCCC2)CC12CCCC2 (centres undefined)	-5.7	0.2
Fc1cccc2c1N[C@@H](c1c3ccccc3cc3ccccc13)[C@H]1CC=C[C@@H]21	-6.5	x
N#CC1=C(N)Oc2cc(N)ccc2C1c1ccc(Cl)c(Cl)c1 (centres undefined)	74.9*	-11.5
SMILES	mHTT-CaM PPI inh	Pf apPOL block
Cc1ccn2c(NCc3ccccc3)c(-c3ccccc3O)nc2c1	80.5*	1.1
CC(C)(C)N=C(NS(=O)(=O)c1ccc(F)cc1)c1ccccc1	-4.0	5.2
O=C(c1ccno1)N1CCN(c2nc3ccc(Cl)cc3s2)CC1	-1.2	-35.7
COc1cccc(S(=O)(=O)N2CCC(c3noc(-c4ccccc4)n3)CC2)c1	-4.3	-0.4
CCOCc1ccc(O)c2ncccc12	100.3*	-4.3
CCC(=O)NC(=Nc1nc(C)c2cc(C)c(C)cc2n1)NC(=O)CC	2.2	52.5*
CCOc1cc(C=C2C(=O)c3ccccc3C2=O)cc(I)c1O	58.0*	-9.4
CCOc1ccccc1NC(=O)C1c2ccccc2C(=O)N2CCc3ccccc3C12 (centres undefined)	15.0	0.9
COc1cc(C(c2cc3c(cc2O)OCO3)N2CCOCC2)cc(OC)c1OC (centres undefined)	26.4	x
Cc1ccc(NC(=O)C2CC(=O)N(CCc3c[nH]c4ccc(Cl)cc34)C2)cc1C (centres undefined)	100.0*	-2.1
COc1ccc(NC(=O)c2c(NC(=O)CN3CCCC3)sc3c2CCC3)c(OC)c1	-2.3	-6.8
CCN(CC)C1C(=O)Nc2ccc(Br)cc2C1c1ccccc1Cl (centres undefined)	94.0*	13.1
CCCn1cc2c3c(cccc31)CN(C(=O)Cc1ccc(OC)cc1)CC2	57.2*	-1.9
CCSc1nnc2n(C)c(=O)c3c4c(sc3n12)CC(C(C)(C)C)CC4 (centres undefined)	0.3	-9.6
CCCCC(=O)NC(c1ccc(C)cc1)c1ccc2cccnc2c1O (centres undefined)	100.0*	1.3
COC(=O)[C@H]1CC=C[C@H]2CCN(Cc3ccc(Cl)c(Cl)c3)C(=O)[C@@H]12	68.5*	-5.5
CC(C)N1CCC2(CC1)N=C(c1ccc3c(c1)OCO3)CC(c1ccccc1O)N2 (centres undefined)	8.4	9.3
O=C1CC(c2ccccc2)CC2=C1C(c1ccc(C(F)(F)F)cc1)Nc1ccccc1N2 (centres undefined)	86.0*	-2.5
Cc1ccnc(Nc2nc(-c3sc(C)nc3C)cs2)c1	30.4	0.7
COc1cc(OC)c(CNc2ccc(F)c(F)c2)cc1Br	9.5	7.6
c1ccc(-n2cnnc2C2CCCN(Cc3ccccn3)C2)cc1 (centres undefined)	87.1*	-28.4
CCC(C)c1ccc(OCCCN2CCN(C)CC2)cc1 (centres undefined)	3.2	-6.6
Cc1cccc(-n2ccnc2SCC(=O)Nc2ccc(Cl)c(Cl)c2)c1C	95.0*	-6.8
Nc1sc(SCC(=O)Nc2ccc3c(c2)OCO3)nc1-c1ccccc1	78.2*	1.0
CN(c1ccc(F)cc1)S(=O)(=O)c1ccc2[nH]cc(C(=O)NC3CCCCCC3)c(=O)c2c1	33.0	3.1
SMILES	mHTT-CaM PPI inh	Pf apPOL block
COc1ccccc1-c1noc(C2CCCN2C(=O)c2cccc(OC)c2OC)n1 (centres undefined)	-3.9	-3.1
CCN(CC)C(=O)c1cc(C(C)C)on1	1.7	-2.0
N#CC(=Cc1[nH]c2ccccc2c1O)C(N)=NCCc1ccccc1	19.0	-5.8
O=C(NC(Nc1ccccc1Cl)C(Cl)(Cl)Cl)c1cc([N+](=O)[O-])cc([N+](=O)[O-])c1 (centres undefined)	61.0*	-5.0
CC(C)N(C)C(=O)c1cc(-c2ccc3c(c2)OCO3)on1	1.0	-5.7
Cc1cccc(N2COc3ccc(Br)cc3C2)c1	99.0*	-3.0
Nc1c(C(=O)C23CC4CC(CC(C4)C2)C3)sc2sc3c(O)cc(=O)[nH]c3c12	51.7*	x
COc1ccc(OC)c(NC(=O)CN(C2CCCCC2)S(=O)(=O)c2ccc(F)cc2)c1	13.9	0.8
Cc1ncc(CO)c2cc(C(N)=O)c(=Nc3cccc(Cl)c3)oc12	12.0	-0.9
Cc1nn(-c2ccccc2)nc1C(=O)ON1C(=O)C2C3C=CC(O3)C2C1=O (centres undefined)	x	-72.3
O=C1NN(c2ccc(F)cc2)C(=O)/C1=C/c1cccc([N+](=O)[O-])c1	13.0	1.0
O=[N+]([O-])CC(c1ccc2c(c1)OCO2)c1c[nH]c2ccccc12 (centres undefined)	20.3	-5.6
N#CC1=C(N)OC(c2ccccc2)=C(n2cnc([N+](=O)[O-])n2)C1c1ccccc1 (centres undefined)	75.4*	2.5
CCN(CC)c1ccc(/C=C2/C(=O)N(c3ccc(Cl)c(C(=O)O)c3)N=C2C)cc1	59.0*	-2.2
COc1ccc(CNc2ccc3c(c2)CCC3)cc1	68.1*	3.8
COc1ccc2oc(=Nc3ccc(C#N)cc3)c(C(=O)NC(C)=O)cc2c1	4.0	-2.3
CCOc1ccccc1CNC(=O)c1cc(NC(C)=O)cc2nc(C)ccc12	39.9	5.2
CC(=O)NC(c1ccc(Cl)cc1Cl)c1ccc2cccnc2c1O (centres undefined)	100.0*	1.8
CCOc1ccc(-n2c(SCC(=O)NCC3CCCO3)nc3n[nH]c(C)c3c2=N)cc1 (centres undefined)	9.0	-1.2
